Screening data: PubChem, several laboratories
CYP2C19 inh – blocks human cytochrome P450 2C19; P33261; CYP2C19 Supersomes, luciferin-H EGE luminescence, 30 min; inhibition, % at 5 µM; 96,000 tested, 21% active;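 active = CYP2C19 inhibition above a set limit at 5 µM in the primary screen, cut at about 50% in these data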;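 also: plate controls were negative control wells for no effect and 2.5 mM tranylcypromine positive control for full effect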
CYP2C9 inh – inhibitors of human CYP2C9; CYP2C9 Supersomes, luciferin-H conversion, luminescence; inhibition, % at 5 µM; 96,000 tested, 20% active;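 active = blocking of liver enzyme CYP2C9 beyond about 50% at 5 µM, limit read from the data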
Target sequence (P11712 whole entry, looked up): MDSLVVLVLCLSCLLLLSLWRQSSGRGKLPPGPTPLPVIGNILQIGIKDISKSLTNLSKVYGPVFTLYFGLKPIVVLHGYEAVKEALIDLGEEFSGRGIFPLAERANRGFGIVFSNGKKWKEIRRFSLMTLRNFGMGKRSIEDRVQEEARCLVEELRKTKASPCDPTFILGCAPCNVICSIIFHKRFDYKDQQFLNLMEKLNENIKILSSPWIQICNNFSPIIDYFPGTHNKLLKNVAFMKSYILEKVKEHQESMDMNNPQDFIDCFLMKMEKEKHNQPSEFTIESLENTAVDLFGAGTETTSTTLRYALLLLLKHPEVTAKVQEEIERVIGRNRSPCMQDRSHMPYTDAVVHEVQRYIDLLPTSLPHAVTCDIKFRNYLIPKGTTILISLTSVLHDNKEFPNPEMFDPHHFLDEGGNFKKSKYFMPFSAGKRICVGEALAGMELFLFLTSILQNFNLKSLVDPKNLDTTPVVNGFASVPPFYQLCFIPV
CYP2C19 act – increases human CYP2C19 enzyme activity | recombinant CYP2C19, luciferin-H EGE luminescence; stronger effect = higher value; 0 = fully inhibited enzyme, 1 = untreated enzyme | activation factor at 5 µM | 96,000 tested, under 10 active | AID 1025;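 active = activation factor of at least 2 at 5 µM in the primary screen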;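 also: 0 = wells with 2.5 mM tranylcypromine and 1 = vehicle-only wells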
Measles CPE – protection of cells from measles virus; Measles virus-infected cells, CPE protection, absorbance; protection (pct of control), % at 4 µM; 140,000 tested, 1.5% active; AID 841; in the data active = protection mostly above about 24%, no sharp cut-off; inactive = mostly below about 26%
CYP2C9 activ – increases human cytochrome P450 2C9 activity | recombinant CYP2C9, luciferin-H conversion, luminescence; stronger effect = higher value; factor 1 = untreated enzyme, 0 = blocked | activation factor at 5 µM | 96,000 tested, 1.4% active;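 active = activation factor of 2 or more for CYP2C9 at a 5 µM dose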;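 also: 0 = sulfaphenazole-blocked wells and 1 = vehicle-only wells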
* marks the source's active call; other numbers are inactive results; . = not tested or not shown. Most compounds without a hit are left out; they make up all but 22% or so of the library.

SMILES	CYP2C19 inh	CYP2C9 inh	CYP2C19 act	Measles CPE	CYP2C9 activ
CCOC(=O)CSc1n[nH]c(-c2cccnc2)n1	-12.9	-14.5	1.1	31.6	1.1
O=C(CN1CCC(n2nnc3cc(F)ccc32)CC1)N1CCCc2ccccc21	65.9*	9.6	0.3	12.4	0.9
CCCCC(=O)Nc1ccc(C(=O)N2CCN(c3ccccc3OC)CC2)cc1	57.2*	77.4*	0.4	13.4	0.2
COc1ccccc1NC(=S)NNC(=O)c1nn(C)cc1Cl	56.7*	7.2	0.4	4.2	0.9
CC1Cc2ccccc2N1C(=O)CCS(=O)(=O)c1cccc2nonc12 (stereo unspecified)	14.8	-64.1	0.9	5.5	1.6
CCOC(=O)C1=C(C)N(c2ccccc2)C(=O)/C1=C\c1cccs1	.	.	.	4.1	.
c1ccc(C2(c3ccccc3)OCC(Cn3cncn3)O2)cc1 (stereo unspecified)	66.4*	51.9*	0.3	14.2	0.5
O=c1cc(O)c2sc(Nc3ccc(F)cc3)nc2[nH]1	.	.	.	4.8	.
COc1cc2nc(COc3ccc(C#N)cc3)n(CC#N)c(=O)c2cc1OC	22.4	34.6	0.8	3.1	0.7
O=C(CSc1n[nH]c(-c2cccnc2)n1)Nc1ccccc1	.	.	.	4.6	.
Cn1c(SCC(=O)c2ccc(F)cc2)nnc1-c1cnccn1	37.1	-6.1	0.6	3.0	1.1
CCN=C(Nc1cccc(F)c1)SC1CC(=O)N(c2ccc(OC)cc2)C1=O (stereo unspecified)	31.4	58.6*	0.7	6.6	0.4
CC(=O)c1ccc(NS(=O)(=O)Cc2ccccc2)cc1	92.7*	97.1*	0.1	4.3	0
CCOc1cccc(NCc2cc3c(C(C)(C)C)nn(-c4ccccc4)c3[nH]c2=O)c1	23.3	74.7*	0.8	16.7	0.3
CCOc1ccc(S(=O)(=O)Nc2cccc(OC)c2)cc1	68.9*	56.0*	0.3	22.7	0.4
O=C(CCSc1ccccc1)Nc1ccc(S(=O)(=O)N2CCOCC2)cc1	55.0*	84.7*	0.4	2.6	0.2
CCN1C(=O)c2cccc3c(S(=O)(=O)NCc4ccco4)ccc1c23	.	.	.	15.6	.
CNc1sc(C(=O)c2cccs2)c(N)c1-c1nc2ccccc2s1	29.0	67.1*	0.7	32.6	0.3
Cc1nnc(N/N=C/c2ccc(O)c([N+](=O)[O-])c2)[nH]c1=O	.	.	.	10.8	.
Cc1cc(C)cc(NC(=O)CN(C)S(=O)(=O)c2cccc3nsnc23)c1	37.4	54.5*	0.6	23.5	0.5
CCC(COC(=O)Nc1cccc(C)c1C)NC(=O)OCC(C)C (stereo unspecified)	95.8*	49.5	0	4.9	0.5
Cc1[nH]nc2c1C1(CCN(C(=O)OCc3ccccc3)CC1)C(C#N)=C(N)O2	67.5*	48.0	0.3	8.3	0.5
Cc1cc(C(=O)OCC(=O)N2CCOCC2)c2ccccc2n1	12.1	-98.3	0.9	2.6	2*
O=C(C(NS(=O)(=O)c1cccs1)c1ccccc1)N1CCN(c2ccccc2)CC1 (stereo unspecified)	53.5*	27.7	0.5	22.1	0.7
O=C(Nc1ccccc1O)c1ccc(Cl)cc1	1.4	-8.2	1	3.5	1.1
SMILES	CYP2C19 inh	CYP2C9 inh	CYP2C19 act	Measles CPE	CYP2C9 activ
Brc1ccccc1-c1nnc(CSc2nnc3sc4ccccc4n23)o1	79.3*	23.8	0.2	21.2	0.8
O=C(NCc1ccccc1Cl)C1CCCN(S(=O)(=O)c2cnc[nH]2)C1 (stereo unspecified)	95.6*	91.7*	0	7.0	0.1
COC(=O)C1=C(C)NC(C)=C(C(=O)OC)C1c1cc2cc(C)ccc2[nH]c1=O	10.4	25.9	0.9	21.5	0.7
Cc1ccc(Nc2ccccc2)cc1	.	.	.	7.8	.
O=C(OC(C(=O)NCc1ccc2c(c1)OCO2)c1ccc(Cl)cc1)c1ccco1 (stereo unspecified)	85.0*	98.2*	0.2	1.6	0
COc1ccc(N=C2SC(CC(=O)Nc3ccccc3)C(=O)N2CC2CCCO2)cc1 (stereo unspecified)	46.9	73.4*	0.5	6.0	0.3
COc1ccc2nc(C)c(C(=O)NN)cc2c1	.	.	.	4.8	.
Cc1ccc(S(=O)(=O)N(C(=O)c2ccncc2)c2ccc(OC(=O)c3ccncc3)c3ccccc23)cc1	.	.	.	12.5	.
CCCCNC(=O)c1onc(CSc2cccc(OCC)c2)c1C(=O)O	28.5	91.9*	0.7	6.4	0.1
COC(=O)c1sc2ccccc2c1-n1cccc1C(=O)C(=O)Nc1ccc(C)cc1	38.4	100.4*	0.6	4.0	0
COc1ccc(CCNC(=O)C2CCN(S(=O)(=O)c3ccc(OC)c(OC)c3)CC2)cc1	2.1	-30.2	1	16.0	1.3
Cc1cc(C)nc(NN2C(=O)/C(=C/c3ccc(O)cc3)SC2=S)n1	0.4	-224.5	1	10.6	3.2*
CCOc1ccc(-c2cc3nc(C4CCN(C(=O)OC(C)(C)C)CC4)c(C(=O)O)cn3n2)cc1	-7.2	80.7*	1.1	10.2	0.2
CCCC(=O)NC(=S)Nc1sc2c(c1C(N)=O)CCC2	.	.	.	3.6	.
CCOC(=O)C1(CCC(C)C)CC(CSc2nc3ccccc3[nH]2)OC1=O (stereo unspecified)	14.5	57.5*	0.9	23.0	0.4
Cc1nnc(SCC(=O)NCc2ccccc2Cl)n(N)c1=O	.	.	.	7.7	.
O=c1c2c3c(sc2n(CCN2CCOCC2)c(=O)n1Cc1ccco1)CCCCC3	50.9*	77.1*	0.5	4.4	0.2
CCCN(CCC)C(=O)Cn1c(=O)n(CCCCC(=O)NC2CCCC2)c(=O)c2ccccc21	19.4	46.2	0.8	8.5	0.5
COc1ccc(NC(=O)c2cccc(N3C(=O)NC4CC3(C)Oc3ccccc34)c2)cc1 (stereo unspecified)	88.7*	89.8*	0.1	15.6	0.1
O=C(CSc1nnnn1C1CCCCC1)N1CCCC1	-1.2	-8.1	1	20.7	1.1
CCOC(=O)c1nn(-c2ccc(F)cc2)c(C)c1C(C)=O	99.1*	19.4	0	46.3*	0.8
CCOC(=O)C(CC(=O)O)N1CCCCC1 (stereo unspecified)	5.6	9.2	0.9	19.4	0.9
COC(=O)c1cc2c(=O)n3cccc(C)c3nc2n(Cc2cccnc2)c1=N	0.1	15.5	1	.	0.8
CC(C)N(Cc1nc(-c2ccccc2)no1)C(=O)COc1ccccc1	88.9*	64.2*	0.1	17.2	0.4
COc1ccc(C(=O)N2CCN(S(=O)(=O)c3ccc(Cl)cc3)CC2)cc1OC	-7.0	19.7	1.1	6.5	0.8
CC(=O)Nc1ccc(S(=O)(=O)N2CCC(c3nc4ccccc4[nH]3)CC2)cc1	48.2	68.3*	0.5	21.2	0.3
O=C(CSc1nnc(-c2ccc(Cl)cc2)n1Cc1ccco1)NCc1ccc2c(c1)OCO2	37.7	56.3*	0.6	7.5	0.4
CN(CC(=O)NCc1ccc2c(c1)OCO2)S(=O)(=O)c1ccc(Br)s1	69.8*	89.2*	0.3	3.2	0.1
c1ccc(Nc2nc(-c3ccncc3)nc3ccccc23)cc1	.	.	.	21.5	.
CCCN1Cc2cccc(C(=O)Nc3ccc4c(c3)OCCO4)c2C1=O	80.9*	92.0*	0.2	28.3	0.1
